Insulin prom inh: TRM-6 insulin promoter activity inhibition; TRM-6 cells (human fetal islet line), insulin promoter-eGFP reporter, imaging; reporter expression induced with tamoxifen; inhibition, % at 2 µM; 130,000 compounds, 0.9% hits; AID 1273;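 active = inhibition above the mean plus 3 SD, with well images judged a real hit on visual review, cut at about 60% in these data, passing the limit was not always enough; inconclusive = inhibition over the cutoff but images rejected on review; inactive = inhibition not above the cutoff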
WT yeast gro inh: growth inhibition of WT yeast, mitochondrial fusion screen | 190,000 compounds, 2.1% hits | inhibition, % at 10 µM | mitochondrial fusion phenotypic screen, WT strain; in the data active = inhibition above about 58%; tested in S. cerevisiae
ROMK primary: human ROMK K+ channel modulation, primary screen | P48048 | 130,000 compounds, 2% hits | B-score at 10 µM | AID 1918 | Tet-inducible ROMK, thallium flux fluorescence; actives lie on both sides;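 active = signal ratio slope over the read window, or its plate-corrected B-score, at least 3 SD from the plate mean, either direction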;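 also: B-score of the F/F0 ratio slope over 7 to 12 s after thallium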
Target sequence (P48048 whole entry, looked up): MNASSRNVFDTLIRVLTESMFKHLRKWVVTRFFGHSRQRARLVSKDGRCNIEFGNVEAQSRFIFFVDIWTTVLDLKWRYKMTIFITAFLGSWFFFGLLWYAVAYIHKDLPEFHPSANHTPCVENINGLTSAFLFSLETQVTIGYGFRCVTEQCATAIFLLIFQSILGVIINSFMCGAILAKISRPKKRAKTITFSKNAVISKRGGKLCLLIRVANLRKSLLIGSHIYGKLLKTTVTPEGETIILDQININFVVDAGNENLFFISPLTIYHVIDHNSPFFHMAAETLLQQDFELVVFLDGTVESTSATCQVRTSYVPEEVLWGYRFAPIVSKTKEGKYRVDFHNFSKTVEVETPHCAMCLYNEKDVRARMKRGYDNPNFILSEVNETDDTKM
KCC2 mod: KCC2 (human) Cl- transport modulation; Q9H2X9; 190,000 compounds, 2.2% hits; B-score of Tl+ flux slope (higher = more flux/activation; lower = inhibition) at 10 µM; KCC2 cells, thallium flux FluoZin-2 fluorescence;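 active = thallium flux slope and its plate-corrected score both differing from the plate sample mean at a set confidence after two filtering rounds, in either direction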;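 also: slope of fluorescence scaled to starting intensity during 10 to 20 s after thallium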
L major viab: Leishmania major promastigote growth inhibition; Leishmania major promastigotes, resazurin fluorescence viability; inhibition, % at 10 µM; 200,000 compounds, 9% hits; in the data active = inhibition above about 50%;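 also: promastigotes grown with compound for 44 hours at 28 °C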
Insulin prom up: MIN6 insulin promoter up-regulation; MIN6 insulin promoter-GFP reporter, high-content imaging; stronger effect = higher value; z-score at 5 µM; 190,000 compounds, 0.3% hits; AID 1625;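 active = z-score above 3 at 5 µM with at least 500 cells counted in the well; inconclusive = wells under 500 cells, flagged as cytotoxic or low count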
KCC2 sec1: KCC2 (human) modulation, secondary assay; shares compounds with KCC2 mod; HEK293-KCC2, thallium flux, FluoZin2 fluorescence; stronger effect = higher value; normalised thallium flux (F/F0 slope) at 10 µM; 3,700 compounds, 15% hits;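 active = thallium flux slope above the same plate's solvent-only control mean plus 3 SD; inconclusive = the two replicate wells disagree; inactive = no significant difference from solvent-only control wells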
KCC2 bumet counter: thallium flux despite bumetanide block in KCC2 cells, secondary assay 3 | shares compounds with KCC2 mod | HEK293-KCC2 + bumetanide/ouabain, thallium flux FluoZin2; stronger effect = higher value | normalized thallium flux at 10 µM | 3,700 compounds, 49% hits | AID 1714;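 active = thallium entry rate above the same plate's blocked-transporter control wells by more than 3 SD; inconclusive = the two repeat wells disagree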;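 also: raw slope of fluorescence over initial fluorescence between 10 and 20 s after thallium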
KCC2 sec2: KCC2 (human) modulation, second secondary assay; 3,700 compounds, 23% hits; normalized thallium flux at 10 µM; HEK293-KCC2, thallium flux FluoZin2 fluorescence; actives lie on both sides; F/F0 rise rate, 10–20 s post-thallium; AID 1715; shares compounds with KCC2 mod;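 active = thallium flux slope more than 3 SD above or below the plate's solvent-only control mean, mostly below; inconclusive = the two repeat wells disagreed; inactive = no significant shift from solvent-only controls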;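 also: raw slope with 0.1% DMSO as baseline and bumetanide as block control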
HEK293 Tl flux: acts in parental HEK cells, KCC2 counter-screen; 3,700 compounds, 46% hits; AID 1716; thallium flux rate (normalised fluorescence) at 10 µM; shares compounds with KCC2 mod; HEK293 parental cells, thallium flux FluoZin2, ouabain; baseline-ratio fluorescence slope, 10–20 s after thallium;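 active = thallium flux rate significantly above the same plate's solvent-only control wells, beyond their mean plus 3 SD; inconclusive = the two replicate wells gave conflicting results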
KCC2 retest ouab: KCC2 (human) modulation, ouabain retest. shares compounds with KCC2 mod. HEK293-KCC2, thallium flux FluoZin2 fluorescence; bidirectional: low = inhibitor, high = activator. raw Tl+ flux slope (below DMSO = inhibition, above = activation) at 10 µM. 3,700 compounds, 48% hits. AID 1717;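 active = thallium flux slope beyond 3 SD from same-plate DMSO control mean in most replicates, usually higher, sometimes lower; inconclusive = repeat tests gave conflicting results; inactive = no significant difference from controls in most replicates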;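 also: slope of initial-normalized fluorescence between seconds 10 and 20 after thallium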
HEK293 Tl flux2: counter-screen for KCC2 modulators: effect in parental HEK293 cells; shares compounds with KCC2 mod; thallium flux FluoZin-2 fluorescence slope; thallium flux slope at 10 µM; 3,700 compounds, 33% hits;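 active = thallium flux slope above the same plate's solvent-control mean plus 3 SD in both duplicate wells; inconclusive = duplicate wells that disagreed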;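 also: run without ouabain in cells lacking the KCC2 cotransporter; slope of fluorescence scaled to its starting value between 10 and 20 s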
* = called active by the depositor; ? = inconclusive; . = no result given. A selection: hits, their analogues and other compounds. The true share with any hit is near 12%.

SMILES	Insulin prom inh	WT yeast gro inh	ROMK primary	KCC2 mod	L major viab	Insulin prom up	KCC2 sec1	KCC2 bumet counter	KCC2 sec2	HEK293 Tl flux	KCC2 retest ouab	HEK293 Tl flux2
Fc1ccc(COc2ccc3ccccc3c2CNc2nn[nH]n2)cc1	.	0	-0.087	-4.6*	0	-0.04	0.0061	0.0046	0.021*	?	0.0092*	?
CC(=O)c1nn(-c2cccc(Cl)c2)cc1C(=O)c1ccco1	31	2	0.94	.	-4	-0.91	.	.	.	.	.	.
NN/C(=C\[N+](=O)[O-])Nc1ccc(Cl)cc1	.	56	0.02	6.7*	11	0.19	0.011	0.023*	0.032	0.01*	0.021	0.01
Cc1cccc(C)c1NC(=O)CCCSc1nnc(-c2ccc(F)cc2)n1-c1ccccc1	-43	20	.	-2.1	22	0.1	.	.	.	.	.	.
O=C(NNc1nc(-c2ccccc2)cs1)c1cccs1	.	.	-0.051	-3.8*	.	-0.11	0.0092	0.0072	0.026*	0.0042	0.015*	0.011
COc1cc2c(cc1OC)CN(C(=O)c1cccc(S(=O)(=O)N(C)C)c1)CC2	.	.	.	-1.8	.	-0.28	.	.	.	.	.	.
C=CCNC(=S)N/N=C/c1ccc(C)c([N+](=O)[O-])c1	50	23	-1.8	1.2	0	0.37	.	.	.	.	.	.
COc1ccc(NC(NC(=O)c2ccc(OC)cc2)C(Cl)(Cl)Cl)cc1 (stereo not given)	19	33	.	.	5	-0.42	.	.	.	.	.	.
O=C(N/N=C/c1ccccn1)c1cc(-c2ccc(Br)cc2)nc2ccccc12	.	.	.	9.4*	.	?	0.011	0.025*	0.035	?	?	?
CCOC(=O)c1sc(N)nc1C(C)C	.	3	.	0.29	-2	0.57	.	.	.	.	.	.
CC1Cc2ccccc2N1C(=O)/C=C/c1cccc(F)c1 (stereo not given)	-36	9	0.015	-4.4*	-5	0.59	0.0065	0.0051	0.023*	0.0071	0.015*	0.01
O=C(O)c1cccc(NC(=O)c2cn(-c3ccccc3)nc2-c2cc3ccccc3o2)c1	.	-39	.	-2.7	-8	-0.37	.	.	.	.	.	.
CCOC(=O)C1(CC2CC2)CCN(Cc2cn(C)c3ccccc23)CC1	-39	13	-2.2	0.46	40	.	.	.	.	.	.	.
CC(C)c1ccc2oc(-c3ccc(NC(=O)c4ncn[nH]4)cc3)nc2c1	-335	6	1.1	-0.57	-4	0.1	.	.	.	.	.	.
CC1Cc2ccccc2N1CC(=O)Nc1ccc(S(=O)(=O)N(C)C)cc1 (stereo not given)	.	.	.	-3.9*	.	0.16	0.0083	0.007	0.029	0.0076	0.022	?
COc1ccc(CCN(C)C(=S)NC(=O)c2ccc(F)cc2Cl)cc1OC	.	19	-1.5	9.8*	-4	-0.53	0.015*	0.036*	0.028	0.017*	0.033*	0.01*
Cc1nc2c(O)cccc2cc1CO	.	.	.	1.6	.	0.09	.	.	.	.	.	.
COc1ccc(-c2cc(CNC(=O)CN(C)Cc3ccccc3)on2)cc1	-10	32	.	.	1	-0.03	0.0058	0.0049	0.024*	0.0068	0.013*	0.0094
O=C(CSc1nnc(-c2ccc3c(c2)OCO3)o1)Nc1ncc(C(F)(F)F)cc1Cl	.	71	0.23	27*	2	1	0.016*	0.042*	0.034	?	0.045*	?
CC(C)n1nnnc1-c1cc(Cl)cc(Cl)c1	.	-3	0.077	3.4*	3	-2	0.017	0.0053	0.03	0.0074	0.017	0.01
O=C(O)CCn1c(SCc2ccccc2)nc2ccccc21	-32	-3	0.094	-4.2*	3	0.07	0.0079	0.0059	0.035	0.0072	0.015*	0.01
COC(=O)c1ccc(NC(=S)NC(=O)c2c(-c3ccccc3)noc2C)cc1	.	.	.	17*	.	0.21	0.012	0.023*	0.036	?	0.049*	0.012
Cc1ccc(C(=O)Nc2ccccc2C(=O)N2CCOCC2)cc1[N+](=O)[O-]	-24	-1	.	6.9*	21	-0.34	0.0065	0.004	0.031	0.0072	0.018	0.0096
Cc1cc(C)c2cc(C#N)c(N3CCCC3)nc2c1	.	8	0.12	8.7*	1	-0.7	0.011	0.0059	0.036	0.007	0.026	0.01
CCCCc1ccc(-n2c(Cc3cccs3)n[nH]c2=S)cc1	.	74*	-0.64	58*	2	-0.38	0.006	0.097*	0.063*	0.08*	0.053*	0.067*
SMILES	Insulin prom inh	WT yeast gro inh	ROMK primary	KCC2 mod	L major viab	Insulin prom up	KCC2 sec1	KCC2 bumet counter	KCC2 sec2	HEK293 Tl flux	KCC2 retest ouab	HEK293 Tl flux2
O=C(N/N=C\c1ccncc1)c1ccccc1O	-71	-1	0.42	0.088	-10	0.42	.	.	.	.	.	.
Cc1cccc(Nc2nnc(SCC(=O)c3ccc(Br)s3)s2)c1C	-27	51	1.4	-4.3*	-2	0.66	?	?	0.027*	0.0075	0.011*	0.011
O=[N+]([O-])c1ccc2c(c1Nc1ccccc1Cl)=NC1(CCCCC1)N=2	.	.	.	0.13	.	.	.	.	.	.	.	.
O=C(CSc1nnc(Cc2ccccc2)o1)c1ccc(F)cc1	.	.	.	-4.3*	.	0.49	0.005	?	0.022*	0.0074	?	0.01
O=[N+]([O-])c1cc(S(=O)(=O)N2CCCC2)ccc1N/N=C1/CCCc2ccccc21	-17	-1	0.82	-4*	7	-0.69	0.0061	0.0049	0.032	0.0081	0.019	?
Cc1cc(NC(=O)COC(=O)c2cccc(S(=O)(=O)N(C)C3CCCCC3)c2)no1	.	.	.	-2.4	.	0.49	.	.	.	.	.	.
O=C(O)c1ccccc1-c1ccccc1C(=O)Nc1cccc(-c2nc3ccccc3o2)c1	40	18	-0.00074	-5.8*	-13	.	0.0064	0.0057*	0.026*	?	0.013*	?
CCOc1cc(-c2noc(CCCC(N)=O)n2)cc(Br)c1OC	-42	5	0.53	4.5*	-1	-0.14	0.0073	?	0.028	0.0074	0.019	0.01

Screening data: PubChem BioAssay, several laboratories
